Experimental data taken from PubChem BioAssay AID1942 (Johns Hopkins Ion Channel Center, 2009).
Out of some 2,400 compounds screened, about 580 (24%) were called active. The list is a sample of the results. Unmarked numbers belong to inactive results.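 Rule for the calls: active = activity change at or above the mean plus 3 SD of buffer wells without dofetilide, per plate; inactive = the rest.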

Target: Potassium voltage-gated channel subfamily KQT member 2 (Rattus norvegicus) (UniProt O88943)
Assay: KCNQ2 potentiation in CHO cells – cell-based, FluxOR thallium flux, counter-screen for hERG block protector project, confirmation (AID 1942);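 note: normalized value minus buffer-control mean plus three SD of buffer wells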
Settings: FluxOR thallium flux fluorescence, at 10 µM, active compounds read high

Sequence of Potassium voltage-gated channel subfamily KQT member 2 (Rattus norvegicus) (O88943 whole entry, looked up): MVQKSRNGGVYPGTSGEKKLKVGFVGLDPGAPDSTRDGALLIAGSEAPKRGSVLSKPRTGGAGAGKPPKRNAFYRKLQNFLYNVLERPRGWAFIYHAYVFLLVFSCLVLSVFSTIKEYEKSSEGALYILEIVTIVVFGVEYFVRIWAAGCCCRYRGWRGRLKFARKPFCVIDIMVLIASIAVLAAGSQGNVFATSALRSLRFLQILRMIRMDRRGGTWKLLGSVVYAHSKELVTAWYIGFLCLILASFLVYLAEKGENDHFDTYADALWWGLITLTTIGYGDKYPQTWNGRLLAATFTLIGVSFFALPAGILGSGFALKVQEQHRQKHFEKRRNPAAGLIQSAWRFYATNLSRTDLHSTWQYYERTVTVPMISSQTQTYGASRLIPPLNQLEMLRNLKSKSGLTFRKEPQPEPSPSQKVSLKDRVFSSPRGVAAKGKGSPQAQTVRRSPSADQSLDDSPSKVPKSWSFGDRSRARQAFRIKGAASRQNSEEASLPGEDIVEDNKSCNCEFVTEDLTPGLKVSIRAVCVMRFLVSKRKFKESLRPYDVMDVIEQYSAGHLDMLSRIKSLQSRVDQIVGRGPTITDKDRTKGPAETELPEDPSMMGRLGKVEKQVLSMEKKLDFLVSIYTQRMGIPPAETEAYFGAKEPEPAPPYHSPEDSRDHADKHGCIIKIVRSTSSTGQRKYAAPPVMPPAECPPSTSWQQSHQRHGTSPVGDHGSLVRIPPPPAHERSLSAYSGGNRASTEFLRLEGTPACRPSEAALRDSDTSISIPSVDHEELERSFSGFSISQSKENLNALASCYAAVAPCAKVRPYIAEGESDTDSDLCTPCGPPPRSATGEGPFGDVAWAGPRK

SMILES | activity change, less the hit threshold
Cc1ccc(NC(=O)CN2C(=O)S/C(=C\c3ccc(-c4cccc(C(=O)O)c4C)o3)C2=O)cc1 | -27%
COc1cc(/C=N/NC(=O)NC2CCCCC2)ccc1O | -11.5%
O=C(O)CN1C(=O)C(=O)N(Cc2ccc(C(F)(F)F)cc2)C1=O | -4.3%
O=C(/C=C/Nc1ccccc1)C(F)(F)F | -19.8%
CC1CCCCC1NC(=S)NC(=O)c1sc2ccccc2c1Cl (centres undefined) | -10%
COc1cccc(-n2nc(C(=O)O)c3ccccc3c2=O)c1 | 3.7% (active)
Cc1ccc(/C(O)=C/C(=O)C(=O)NC23CC4CC(CC(C4)C2)C3)cc1 | 1.2% (active)
O=C1c2cccc3cccc(c23)C(=O)C1(O)O | -5.4%
COc1ccc(C(=O)N(CN2CCCC2=O)c2ccc(C)cc2)cc1 | -3.9%
CCC1(c2ccc(Cl)cc2)NC(=S)N(c2ccc(C)c(C)c2)N1 (centres undefined) | 101% (active)
O=C(NCc1cccc(Cl)c1)c1ccncc1 | -23.6%
CCOC(=O)C1CCN(S(=O)(=O)c2cccc3nonc23)CC1 | -11.1%
O=C1C(=Cc2cccn2-c2ccc(O)cc2)C(=O)c2ccccc21 | -25.6%
COc1cc(CCC(=O)NNC(=O)c2ccc(C)cc2)cc(OC)c1OC | -8.9%
C/C(=N\O)C1CC(CC(=O)O)C1(C)C (centres undefined) | -14.4%
CC(/C=C1\SC(=S)N(NS(=O)(=O)c2ccc(C)cc2)C1=O)=C\c1ccccc1 | 8.8% (active)
CCOc1ccc(NC(=O)CS(=O)CC(=O)NC2CCCc3ccccc32)cc1 (centres undefined) | -13.6%
COc1ccc(C(=O)NNC(=O)C(=O)NC2CCCCC2)cc1 | -1.7%
Cc1ccc(NC(=S)NC(=O)c2sc3ccccc3c2Cl)c(C(=O)O)c1 | 13.9% (active)
COc1ccc(S(=O)(=O)c2snnc2C)cc1 | -14.8%

SMILES | activity change, less the hit threshold
O=C(NCC1CCCO1)c1ccc2c(=O)n(Cc3ccco3)c(SCC(=O)N3CCCC3)nc2c1 (centres undefined) | 3.2% (active)
O=C(CCn1c(=S)[nH]c2cc3c(cc2c1=O)OCO3)NCc1ccc(Cl)cc1 | -10.2%
S=c1[nH]c(-c2cccs2)cn1-c1ccccc1 | -6.4%
CC(C)CC(=O)Nc1nc(=S)ss1 | -15.9%
O=S(=O)(NCc1ccc(Cl)cc1Cl)c1ccc(N2CCOCC2)nc1 | -15%
CNC(=S)Nc1sc2c(c1C(=O)OC)CCC2 | 8.9% (active)
O=C(O)c1cc(NN=C2c3ccccc3-c3ccccc32)ccc1Cl | 32.4% (active)
CCc1ccc(OCC(=O)Nc2ncn[nH]2)cc1 | -16.1%
CSc1nc2c(c(=O)[nH]1)C(c1ccccc1Cl)CC(=O)N2 (centres undefined) | -20.4%
Cc1ccc(C(=O)NNC(=S)NC(=O)c2ccccc2)cc1 | -25.9%
C=CCn1c(N2CCCCCC2)nc2c1c(=O)n(C)c(=O)n2C | -13.9%
COc1cccc(CCNS(=O)(=O)CCNC(=O)c2cccc(OC)c2)c1 | -13.6%
O=c1oc2cc(OCCO)ccc2c2c1CCCC2 | -17.1%
O=C(Nn1cnnc1)c1ccncc1 | -10.9%
O=C(NC(=S)Nc1cccc(Cl)c1N1CCCCC1)c1ccco1 | -12.3%
COc1ccc(C(=O)NCc2nnc(SCC(=O)NC3CCCCC3)n2C)cc1 | -21.9%
CC(C)(C)NC(=O)C(=O)NNC(=O)COc1ccc(Br)cc1 | 41.1% (active)
C=CCn1c(=S)[nH]c2nc3c(cc2c1=O)CCCC3 | -7.5%
CCCCCCc1cc2cc(-c3nnc(-c4ccccc4)o3)c(=O)oc2cc1O | -23.8%
